# Results filed as inconclusive are left out. Calls of active or inactive are those of the source. The calls were made as follows: active = hit-call score of the fitted dose curve at least 0.9, where 1 is the maximum; inconclusive = response in the unintended direction; inactive = score below 0.9.
# Assays:
# [1] = target: human Opioid Receptor Mu (Opiate Mu), OPRM1 (gene 4988) (UniProt P35372); test: NVS_GPCR_hOpiate_mu: NovaScreen (NVS) G Protein-Coupled Receptor Assay for human Opioid Receptor Mu (Opiate Mu) (AID 2283290);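 also: hits lower bound tracer signal versus DMSO meaning displacement of the ligand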
# Chain of human Opioid Receptor Mu (Opiate Mu), OPRM1 (gene 4988) (P35372 whole entry, looked up): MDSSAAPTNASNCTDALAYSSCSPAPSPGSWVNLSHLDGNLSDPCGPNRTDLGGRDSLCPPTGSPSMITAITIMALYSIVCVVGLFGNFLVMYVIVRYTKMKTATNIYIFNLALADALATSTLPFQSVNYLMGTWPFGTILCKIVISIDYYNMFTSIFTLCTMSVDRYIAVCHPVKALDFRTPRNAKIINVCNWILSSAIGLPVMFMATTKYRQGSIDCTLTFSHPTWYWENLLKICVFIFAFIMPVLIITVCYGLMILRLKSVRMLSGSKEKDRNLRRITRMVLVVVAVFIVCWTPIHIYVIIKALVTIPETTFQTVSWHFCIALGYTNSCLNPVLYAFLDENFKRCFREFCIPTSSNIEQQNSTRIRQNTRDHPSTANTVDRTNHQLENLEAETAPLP
# Method in brief: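 Radioligand displacement binding on membranes from CHO cells expressing the receptor, 2.5 h after dosing, filter-based scintillation counting; loss of signal vs DMSO baseline. Screened in duplicate at 25 uM, actives then run in concentration series.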
# [2] = target: rat Serotonin, 5-Hydroxytryptamine Receptor 1 (5HT1), Non-Selective Binding, Htr1a (gene 24473) (UniProt P19327); test: NVS_GPCR_r5HT1_NonSelective: NovaScreen (NVS) G Protein-Coupled Receptor Assay for rat Serotonin, 5-Hydroxytryptamine Receptor 1 (5HT1), Non-Selective Binding (AID 2283286)
# Chain of rat Serotonin, 5-Hydroxytryptamine Receptor 1 (5HT1), Non-Selective Binding, Htr1a (gene 24473) (P19327 whole entry, looked up): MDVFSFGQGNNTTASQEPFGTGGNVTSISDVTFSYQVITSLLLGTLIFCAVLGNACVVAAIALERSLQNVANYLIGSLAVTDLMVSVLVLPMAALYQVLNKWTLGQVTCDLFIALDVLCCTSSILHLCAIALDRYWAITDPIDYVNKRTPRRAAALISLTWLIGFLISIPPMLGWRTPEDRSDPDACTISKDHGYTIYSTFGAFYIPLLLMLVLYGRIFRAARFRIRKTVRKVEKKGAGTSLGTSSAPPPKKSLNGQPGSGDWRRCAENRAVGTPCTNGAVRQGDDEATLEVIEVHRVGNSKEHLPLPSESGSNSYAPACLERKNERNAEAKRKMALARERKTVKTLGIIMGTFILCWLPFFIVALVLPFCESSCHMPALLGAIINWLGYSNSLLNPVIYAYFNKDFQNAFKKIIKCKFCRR
# Method in brief: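 Binding of a radioligand to rat cortex membranes is read by filtration and scintillation counting after 1 h. Compounds were screened at 25 uM in duplicate. Actives were then titrated to a top of 50 uM. DMSO is the baseline.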
# [3] = test system: rabbit Platelet Activating Factor Receptor (PAF), gene 100354046; test: NVS_GPCR_rabPAF: NovaScreen (NVS) G Protein-Coupled Receptor Assay for rabbit Platelet Activating Factor Receptor (PAF) (AID 2283287)
# Method in brief: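 Rabbit platelet membrane preparation; radioligand displacement read by filter-based scintillation counting 1 h after dosing, loss of signal versus DMSO. Primary screen in duplicate at 25 uM, actives followed up in concentration series.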
# [4] = target: mouse Cholecystokinin, CCK1 Receptor (CCKA), Cckar (gene 12425) (UniProt O08786); test: NVS_GPCR_mCCKAPeripheral: NovaScreen (NVS) G Protein-Coupled Receptor Assay for mouse Cholecystokinin, CCK1 Receptor (CCKA) (AID 2283285)
# Chain of mouse Cholecystokinin, CCK1 Receptor (CCKA), Cckar (gene 12425) (O08786 whole entry, looked up): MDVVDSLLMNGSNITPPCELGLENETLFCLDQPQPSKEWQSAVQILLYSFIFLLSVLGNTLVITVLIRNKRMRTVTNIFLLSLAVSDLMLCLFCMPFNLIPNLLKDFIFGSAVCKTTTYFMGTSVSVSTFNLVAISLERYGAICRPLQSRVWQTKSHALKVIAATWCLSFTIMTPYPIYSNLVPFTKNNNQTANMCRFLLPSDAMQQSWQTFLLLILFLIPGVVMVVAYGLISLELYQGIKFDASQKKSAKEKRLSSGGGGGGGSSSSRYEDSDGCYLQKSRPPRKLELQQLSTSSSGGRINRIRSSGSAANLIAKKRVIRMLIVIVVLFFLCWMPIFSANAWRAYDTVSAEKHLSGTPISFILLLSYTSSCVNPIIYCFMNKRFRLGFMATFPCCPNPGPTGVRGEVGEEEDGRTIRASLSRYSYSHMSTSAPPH
# Method in brief: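 Chemicals were first screened in duplicate at 25 uM, with those meeting threshold (e.g., 30% inhibition) retested in singleton concentration series to 50 uM maximum. Binding of radioligand to mouse pancreatic membranes was read after 2 h by filtration and scintillation counting.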
# [5] = target: human Opioid Receptor Delta 1 (Opiate D1), OPRD1 (gene 4985) (UniProt P41143); test: NVS_GPCR_hOpiate_D1: NovaScreen (NVS) G Protein-Coupled Receptor Assay for human Opioid Receptor Delta 1 (Opiate D1) (AID 2283280)
# Chain of human Opioid Receptor Delta 1 (Opiate D1), OPRD1 (gene 4985) (P41143 whole entry, looked up): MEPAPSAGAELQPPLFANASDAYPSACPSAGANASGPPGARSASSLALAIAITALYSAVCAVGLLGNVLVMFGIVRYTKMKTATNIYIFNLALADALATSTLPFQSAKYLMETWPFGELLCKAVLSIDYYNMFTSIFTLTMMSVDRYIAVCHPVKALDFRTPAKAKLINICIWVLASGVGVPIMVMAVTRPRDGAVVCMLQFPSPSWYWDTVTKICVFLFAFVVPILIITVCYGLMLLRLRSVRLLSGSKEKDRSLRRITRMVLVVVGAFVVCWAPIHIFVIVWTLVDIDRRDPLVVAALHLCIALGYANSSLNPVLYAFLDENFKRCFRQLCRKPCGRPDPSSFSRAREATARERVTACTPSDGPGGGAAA
# Method in brief: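 Membrane preparations from CHO cells bearing the human receptor were incubated 1 h with test chemical, and bound radioligand was counted after filtration. Actives from 25 uM duplicate screening were retested in concentration-response.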
# [6] = target: human Purinergic Receptor P2Y, P2RY1 (gene 5028) (UniProt P47900); test: NVS_GPCR_hPY2: NovaScreen (NVS) G Protein-Coupled Receptor Assay for human Purinergic Receptor P2Y (AID 2283281)
# Chain of human Purinergic Receptor P2Y, P2RY1 (gene 5028) (P47900 whole entry, looked up): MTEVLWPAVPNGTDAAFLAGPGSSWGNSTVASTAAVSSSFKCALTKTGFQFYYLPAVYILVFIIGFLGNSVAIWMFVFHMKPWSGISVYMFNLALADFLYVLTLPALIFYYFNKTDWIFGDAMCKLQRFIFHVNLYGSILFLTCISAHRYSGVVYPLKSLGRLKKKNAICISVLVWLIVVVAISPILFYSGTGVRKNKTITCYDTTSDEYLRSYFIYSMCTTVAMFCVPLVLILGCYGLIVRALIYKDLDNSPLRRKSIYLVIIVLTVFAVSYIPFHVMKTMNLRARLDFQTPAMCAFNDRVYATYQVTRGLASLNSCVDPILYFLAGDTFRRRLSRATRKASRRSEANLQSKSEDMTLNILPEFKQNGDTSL
# Method in brief: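 Filtration scintillation readout of radioligand displacement on U937 extract, measured 1 h post-dosing. Single 25 uM duplicate screen, then singleton concentration series to 50 uM for chemicals passing threshold; DMSO as baseline.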
# [7] = target: human Thromboxane A2 Receptor (TXA2), TBXA2R (gene 6915) (UniProt P21731); test: NVS_GPCR_hTXA2: NovaScreen (NVS) G Protein-Coupled Receptor Assay for human Thromboxane A2 Receptor (TXA2) (AID 2283282);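 also: actives reduce bound radioligand signal relative to DMSO baseline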
# Chain of human Thromboxane A2 Receptor (TXA2), TBXA2R (gene 6915) (P21731 whole entry, looked up): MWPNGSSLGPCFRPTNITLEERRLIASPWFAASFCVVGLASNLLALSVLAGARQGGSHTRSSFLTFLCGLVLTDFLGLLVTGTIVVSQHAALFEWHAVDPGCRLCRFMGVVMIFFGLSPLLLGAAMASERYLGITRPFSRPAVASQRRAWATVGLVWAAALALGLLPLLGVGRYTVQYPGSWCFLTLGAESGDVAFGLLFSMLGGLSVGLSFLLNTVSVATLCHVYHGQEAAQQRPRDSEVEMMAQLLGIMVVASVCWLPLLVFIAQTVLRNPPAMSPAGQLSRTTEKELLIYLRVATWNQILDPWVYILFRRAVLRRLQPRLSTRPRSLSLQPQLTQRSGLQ
# Protocol: NVS_GPCR_hTXA2 is a biochemical, single-readout assay that uses extracted gene-proteins from Human platelets in a cell-free assay. Measurements were taken 1 hour after chemical dosing in a 96-well plate.NVS_GPCR_hTXA2 is one of one assay component(s) measured or calculated from the NVS_GPCR_hTXA2 assay. It is designed to make measurements of radioligand binding, a form of binding reporter, as detected with scintillation counting signals by Filter-based radiodetection technology.Data from the assay component NVS_GPCR_hTXA2 was analyzed into 1 assay endpoint. This assay endpoint, NVS_GPCR_hTXA2, was analyzed in the positive analysis fitting direction relative to DMSO as the negative control and baseline of activity. Using a type of binding reporter, loss-of-signal activity can be used to understand changes in the binding as they relate to the gene TBXA2R. Furthermore, this assay endpoint can be referred to as a primary readout, because the performed assay has only produced 1 assay endpoint. To generalize the intended target to other relatable targets, this assay endpoint is annotated to the gpcr intended target family, where the subfamily is rhodopsin-like receptor.
# Binding assays used specific radioligands (tritiated, iodinated) with non-radioactive competitive displacement ligands in agonist or antagonist protocols (as indicated) and various reference compounds and inhibitors to titrate specific binding to receptors and transporters. Most enzyme assays (CYPs, kinases, phosphatases, proteases, HDACs) used recombinant protein and specific substrates (fluorescence mostly, some colorimetric and radioactive) and inhibitors, followed by a biochemical separation of substrate and product. All assays for the biochemical HTS were initially run in duplicate at a single concentration (10 uM for CYP450 assays and 25 uM for all others). […] Each assay was run with positive and negative controls, and concurrent controls on every plate. The follow-up (secondary) screen tested active chemical-pairs in concentration series, as well as a few additional assays not tested in the primary screen, some selected negative inactives, and several cases re-run in the concentration series for confirmatory purposes.
# [8] = target: human Vasopressin 1A Receptor (V1A), AVPR1A (gene 552) (UniProt P37288); test: NVS_GPCR_hV1A: NovaScreen (NVS) G Protein-Coupled Receptor Assay for human Vasopressin 1A Receptor (V1A) (AID 2283284)
# Chain of human Vasopressin 1A Receptor (V1A), AVPR1A (gene 552) (P37288 whole entry, looked up): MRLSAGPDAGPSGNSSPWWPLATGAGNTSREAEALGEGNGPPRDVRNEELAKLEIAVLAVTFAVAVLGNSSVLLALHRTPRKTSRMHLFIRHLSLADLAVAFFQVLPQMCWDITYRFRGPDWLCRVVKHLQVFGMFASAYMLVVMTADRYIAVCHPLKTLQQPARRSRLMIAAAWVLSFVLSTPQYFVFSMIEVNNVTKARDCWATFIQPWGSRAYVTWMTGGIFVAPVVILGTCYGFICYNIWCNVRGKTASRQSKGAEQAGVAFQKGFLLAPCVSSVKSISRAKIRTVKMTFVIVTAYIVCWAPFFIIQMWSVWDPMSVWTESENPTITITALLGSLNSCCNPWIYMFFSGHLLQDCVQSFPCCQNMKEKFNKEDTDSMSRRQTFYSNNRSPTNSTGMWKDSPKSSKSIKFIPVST
# Method in brief: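 Single-concentration duplicate screen at 25 uM, with concentration-response follow-up (top 50 uM) for actives. The assay measured displacement of a radioligand from human platelet-derived receptor after 1.5 h, detected by filtration and scintillation counting.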
# [9] = test system: guinea pig Atrionatriuretic Peptide Receptor A (ANPA), gene 100135578; test: NVS_GPCR_gANPA: NovaScreen (NVS) G Protein-Coupled Receptor Assay for guinea pig Atrionatriuretic Peptide Receptor A (ANPA) (AID 2283291)
# Method in brief: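 Displacement of specific radioligand from guinea pig cerebellum membranes was read by scintillation after 1 h. A duplicate single-point screen at 25 uM was followed by a concentration series up to 50 uM, analysed relative to DMSO.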
# [10] = target: rat Adrenergic, Alpha 1, Non-selective Receptor (Adra1), Adra1a (gene 29412) (UniProt P43140); test: NVS_GPCR_rAdra1_NonSelective: NovaScreen (NVS) G Protein-Coupled Receptor Assay for rat Adrenergic, Alpha 1, Non-selective Receptor (Adra1) (AID 2283289)
# Chain of rat Adrenergic, Alpha 1, Non-selective Receptor (Adra1), Adra1a (gene 29412) (P43140 whole entry, looked up): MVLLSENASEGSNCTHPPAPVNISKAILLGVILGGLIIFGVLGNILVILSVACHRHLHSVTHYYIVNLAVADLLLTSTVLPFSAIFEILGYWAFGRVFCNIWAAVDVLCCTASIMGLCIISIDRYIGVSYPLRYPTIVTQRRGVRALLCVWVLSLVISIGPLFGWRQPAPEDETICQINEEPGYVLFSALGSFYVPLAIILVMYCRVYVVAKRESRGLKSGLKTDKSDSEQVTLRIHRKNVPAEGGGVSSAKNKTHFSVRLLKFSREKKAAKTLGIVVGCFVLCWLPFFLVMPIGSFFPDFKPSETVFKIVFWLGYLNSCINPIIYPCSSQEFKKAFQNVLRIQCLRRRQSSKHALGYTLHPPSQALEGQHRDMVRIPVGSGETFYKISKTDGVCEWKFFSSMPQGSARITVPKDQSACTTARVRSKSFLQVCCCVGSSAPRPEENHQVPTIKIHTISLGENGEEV
# Method in brief: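 Chemicals first screened in duplicate at 25 uM, then actives tested in concentration series up to 50 uM. Binding measured as displacement of radioligand from rat forebrain membrane receptors, 1 h, filtration with scintillation readout; DMSO baseline.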
structure (smiles),measurement,setting,value
CCCOCC(=Nc1ccc(Cl)cc1C(F)(F)F)n1ccnc1,AC50,[1],7.33 µM (active)
CCOP(=S)(OCC)Oc1cc(C)nc(C(C)C)n1,outcome,[2],inactive
COP(=O)(OC)OC(Br)C(Cl)(Cl)Br (stereo not drawn),outcome,[3],inactive
same,AC50,[1],8.83 µM (active)
C[Si](Cn1cncn1)(c1ccc(F)cc1)c1ccc(F)cc1,AC50,[4],25 µM (active)
same,AC50,[3],6.38 µM (active)
same,AC50,[1],9.11 µM (active)
S=C1NCCN1,outcome,[1],inactive
O=C(O)c1cc(Oc2ccc(C(F)(F)F)cc2Cl)ccc1[N+](=O)[O-],outcome,[5],inactive
CN(C)[C@@H]1C(=O)C(C(N)=O)=C(O)[C@@]2(O)C(=O)C3=C(O)c4c(O)cccc4[C@@](C)(O)[C@H]3[C@H](O)[C@@H]12,outcome,[6],inactive
same,outcome,[7],inactive
CCC(=NOC/C=C/Cl)C1=C(O)CC(C2CCOCC2)CC1=O (stereo not drawn),outcome,[8],inactive
COc1cccc(C(=O)NN(C(=O)c2cc(C)cc(C)c2)C(C)(C)C)c1C,outcome,[8],inactive
C#CCC1=C(C)C(OC(=O)C2C(C=C(C)C)C2(C)C)CC1=O (stereo not drawn),outcome,[4],inactive
same,AC50,[3],10.9 µM (active)
same,outcome,[9],inactive
CCCCOC(=O)c1ccccc1C(=O)O,outcome,[10],inactive
CCOP(=S)(Oc1cnc(C(C)(C)C)nc1)OC(C)C (stereo not drawn),AC50,[3],11.5 µM (active)
CCCSP(=O)(OCC)Oc1ccc(Br)cc1Cl (stereo not drawn),outcome,[4],inactive
same,AC50,[1],4.96 µM (active)
CNC(=O)ON=C(C)SC,outcome,[3],inactive
CCCCOC(=O)[C@@H](C)Oc1ccc(Oc2ccc(C#N)cc2F)cc1,outcome,[3],inactive
CCOP(=S)(OCC)OC(Cl)C(Cl)(Cl)Cl (stereo not drawn),outcome,[10],inactive
CC[C@H](C)[C@H]1O[C@]2(C=C[C@@H]1C)C[C@@H]1C[C@@H](C/C=C(\C)[C@@H](O[C@H]3C[C@H](OC)[C@@H](O[C@H]4C[C@H](OC)[C@@H](NC)[C@H](C)O4)[C@H](C)O3)[C@@H](C)/C=C/C=C3\CO[C@@H]4[C@H](O)C(C)=C[C@@H](C(=O)O1)[C@]34O)O2,AC50,[5],15.5 µM (active)
same,AC50,[7],14.5 µM (active)
same,outcome,[8],inactive
same,AC50,[4],10.4 µM (active)
same,AC50,[1],15 µM (active)
